Source: PubChem (National Center for Advancing Translational Sciences (NCATS))
uPA generation: qHTS for Inhibitors of Cell Surface uPA Generation | cell surface uPA generation assay, qHTS | Potency, µM (highest dose often 38.3 µM), inactives show top-dose activity change, negative = inhibition, hits mostly inhibitors | actives 0.31% (n = 330,000) | AID 540303, 2011; active = well fitted inhibition curve with a large enough effect; inconclusive = small, poorly fitted or top-dose-only effect; inactive = no such curve, though single readings can be large or run the other way; tested in mouse RAW 264.7 cells; note: potency is the fitted concentration of half-maximal effect; % is set by controls: 0 for no effect and ±100 for the full control effect; nearly all actives have a fitted effect of over 55% in size
miR-21 reporter: qHTS Assay for Modulators of miRNAs and/orActivators of miR-21; HeLa miR-21 FLuc reporter, luciferase, 48 h; Potency, µM (titrated, usually from 38.3 µM), for the others: at the top dose activity change, positive = activation, actives largely listed as activators; 340,000 tested, under 10 active;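 note: % of control where 0% means no effect; miR-21 action dims this reporter so a rising signal means less miR-21 action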
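Using DMEM plus 10% FBS, HeLa miR-21-FLuc cells are incubated with test compounds (final up to about 40uM) for 48 hours; firefly luciferase signal is then imaged following reagent-mediated lysis.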
TDP1 block: qHTS Assay for Inhibitors of Tyrosyl-DNA Phosphodiesterase (TDP1) | AID 485290, 2010 | actives 0.28% (n = 350,000) | recombinant TDP1, AlphaScreen DNA substrate cleavage | Potency, µM (titrated, usually from 130 µM), inactives show at the top dose activity change, negative = inhibition, most hits filed as inhibitors; note: potency is the fitted concentration of half-maximal effect; % is set by controls: 0 for no effect and ±100 for the full control effect; nearly all actives have a fitted effect of over 40% in size
Target sequence (Q9NUW8 whole entry, looked up): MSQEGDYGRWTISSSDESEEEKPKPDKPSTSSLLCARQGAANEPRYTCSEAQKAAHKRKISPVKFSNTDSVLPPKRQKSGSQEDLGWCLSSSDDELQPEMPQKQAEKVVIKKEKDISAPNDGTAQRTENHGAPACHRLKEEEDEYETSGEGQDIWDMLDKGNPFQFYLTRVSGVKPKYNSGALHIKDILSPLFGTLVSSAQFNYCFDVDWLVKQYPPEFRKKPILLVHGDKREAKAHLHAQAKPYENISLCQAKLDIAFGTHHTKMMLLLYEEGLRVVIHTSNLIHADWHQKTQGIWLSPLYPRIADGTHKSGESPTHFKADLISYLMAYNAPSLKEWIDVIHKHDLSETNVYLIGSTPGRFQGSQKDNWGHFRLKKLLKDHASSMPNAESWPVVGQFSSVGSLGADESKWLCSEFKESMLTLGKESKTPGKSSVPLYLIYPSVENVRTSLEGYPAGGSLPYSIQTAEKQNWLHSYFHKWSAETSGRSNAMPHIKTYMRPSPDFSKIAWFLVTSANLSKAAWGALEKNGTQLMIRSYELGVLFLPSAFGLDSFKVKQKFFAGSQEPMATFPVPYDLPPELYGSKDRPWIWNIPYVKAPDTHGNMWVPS
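E. coli-derived human Tdp1, 1 nM final. Cpd preinc 15 min RT; substrate 15 nM final, 5 min RT; AS bead mix 10 ug/ml final, 10 min RT. Signal loss = tyrosine-FITC cleavage. No-enzyme wells = max signal.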
TDP1 cell CPT: qHTS for Inhibitors of human tyrosyl-DNA phosphodiesterase 1 (TDP1): qHTS in cells in presence of CPT; chicken DT40 Tdp1-/-;hTDP1 cells + 20 nM CPT, ATP luminescence, 48 h; Potency, µM (top dose mostly 46.2 µM), for inactives: top-dose activity change, negative = growth inhibition, most hits filed as inhibitors; actives 12% (n = 420,000); AID 686979, 2013; note: potency is the fitted concentration of half-maximal effect; % is set by controls: 0 for no effect and ±100 for the full control effect; nearly all actives have a fitted effect of over 55% in size
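Chicken DT40 Tdp1-/- cells stably complemented with human TDP1 were seeded at 400 cells/well in medium containing 20 nM camptothecin, exposed to pin-transferred compounds, and grown at 37 °C for at least 48 hr. Viability was read as ATP luminescence.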
DT40 TDP1 no CPT: qHTS for Inhibitors of human tyrosyl-DNA phosphodiesterase 1 (TDP1): qHTS in cells in absence of CPT; Potency, µM (doses to about 46.2 µM), inactives show top-dose activity change, negative = growth inhibition, hits mostly inhibitors; actives 15% (n = 420,000); DT40 Tdp1-/- hTDP1 cells, no CPT, ATP luminescence, 48 h; AID 686978, 2013; note: potency is the fitted concentration of half-maximal effect; % is set by controls: 0 for no effect and ±100 for the full control effect; nearly all actives have a fitted effect of over 55% in size
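Seeded 400 DT40-hTDP1 cells/well (vehicle DMSO, no 20 nM CPT); pinned compounds; ≥48 hr at 37 °C; CellTiter-Glo luminescence as viability measure.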
An asterisk follows results filed as active; ? = inconclusive; / = no result shown; [ ] = remark or other dose. This is a sample that favours compounds with a hit; in the whole collection about 16% have one here. Unless noted, calls come from the whole dose curve; as a rule, active = well fitted curve in the direction sought with a large enough effect; inconclusive = small, poorly fitted or top-dose-only effect, or another doubt; inactive = no such curve, though single readings can be large; an effect the other way counts as inactive or inconclusive.

SMILES	uPA generation	miR-21 reporter	TDP1 block	TDP1 cell CPT	DT40 TDP1 no CPT
CCOC(=O)c1c(C)c(-c2ccccc2)n(CC(=O)Nc2cc(C)ccc2OC)c1C	/	-1.0%	1.0%	?	18.4µM*
Cc1cc(NNC(=O)Nc2cccc(Cl)c2)nc2c1c(C)nn2C	/	20.4%	/	/	/
COc1cccc(NC(CNS(=O)(=O)c2ccc(Cl)cc2)c2ccccc2)c1 (stereo not drawn)	/	?	7.6%	?	16.4µM*
Cc1cc(NC(=O)/C=C/C(=O)N(CC(=O)NC2CCCC2)c2cccc3ccccc23)no1	0.9%	21.7%	2.6%	-4.2%	-3.3%
Cc1ncn(C23CC4CC(CC(C4)C2)C3)n1	3.6%	-12.7%	-2.6%	-19.4%	?
O=C1N=C(N2CCCCC2)S/C1=C\c1ccncc1	-3.3%	-0.5%	-1.4%	6.2%	-29.1%
Cc1c(C(=O)OCc2ccc(F)cc2)sc2nc3n(c(=O)c12)CCC3	4.5%	/	4.7%	-7.8%	?
COc1cc(C(=O)Nc2cc3c(cc2N2CCCCC2)n(C)c(=O)n3C)cc(OC)c1OC	5.9%	-6.3%	6.8%	20.6µM*	14.6µM*
COc1ccc(OC)c(NC(=O)CSc2nccn2-c2cc(C)cc(C)c2)c1	/	1.8%	11.0%	14.6µM*	16.4µM*
COc1ccc(-c2nc(CN3CCN(c4cc(C)nc(C)c4)CC3)c(C)o2)c2ccccc12	-6.1%	-1.7%	2.8%	-104.4%	?
CC(C)Oc1ccc(CNC(=O)c2cccc(NC(=O)c3nsc4ccccc34)c2)cc1	/	-26.0%	2.7%	4.61µM*	9.2µM*
COc1ccc(C(=O)Nc2ccc3[nH]ccc3c2)cc1	-10.7%	/	/	?	25.9µM*
COc1ccc(N2CCN(C(=O)COc3ccc4c(C)c(C)c(=O)oc4c3C)CC2)cc1	28.2%	-0.2%	-8.1%	6.9%	?
CCCCNC(=O)CCc1nc2cccnc2n1Cc1ccccc1	-0.1%	0.2%	/	-3.1%	12.6%
N#Cc1ncc(-c2ccc3c(c2)OCCOCCOCCOCCO3)nc1C#N	-7.4%	-2.9%	2.8%	5.8µM*	4.61µM*
Cc1ccc(CN2c3ccccc3-c3nc(SCC(=O)NCc4ccccc4)ncc3S2(=O)=O)cc1	/	-1.1%	0.0%	-18.0%	-6.9%
Cc1ccc2ncc(C(=O)NC(C)c3ccccc3)c(=O)n2c1 (stereo not drawn)	/	-1.8%	1.0%	?	?
COc1ccc(N2C(=O)CS(=O)(=O)C23C(=O)N(Cc2ccc(F)cc2)c2ccc(C)cc23)cc1 (stereo not drawn)	/	-5.8%	7.4%	?	14.6µM*
CCOc1c(CNCCNC(=O)c2nonc2N)cccc1OC	4.5%	-4.7%	3.0%	?	-24.7%
CCC(CC)C(=O)Nc1cc(-c2cccc(C)c2)nn1-c1ccccc1	/	5.8%	5.4%	23.1µM*	16.4µM*
CC(C)C(NC(=O)C1CCCCC1)C(=O)N1CCN(c2ccc(F)cc2)CC1 (stereo not drawn)	2.0%	-1.1%	5.2%	13µM*	16.4µM*
COc1ccc(S(=O)(=O)c2c(Nc3c(C)cccc3C)sc(C(=O)c3ccc(F)cc3)c2N)cc1	/	2.5%	7.7%	5.8µM*	5.17µM*
COCCn1nnnc1C(c1ccc(OC)cc1)N1CCC(C)CC1 (stereo not drawn)	1.0%	1.1%	0.0%	?	-25.0%
COc1ccc(Cl)cc1NC(=O)CN(C(=O)c1ccco1)C1CCCCC1	2.5%	-2.9%	-4.2%	-25.0%	?
Cc1ccccc1Cn1c(CN2CCN(c3cc(Cl)ccc3C)CC2)nc2c1c(=O)[nH]c(=O)n2C	/	3.7%	1.3%	?	13µM*
Cc1ccc(Nc2nc(NCc3ccccc3)nc3ccsc23)c(C)c1	/	/	/	23.1µM*	6.51µM*
Oc1ccc(-c2cn3c(n2)SCC3)cc1O	-6.7%	-22.3%	/	?	23.1µM*
